The entries come from a sample that favours hits as a whole.
HT1080 IDH1KD tx: toxicity to HT-1080 IDH1 knockdown cells (counter line); HT-1080 IDH1 knockdown viability, ATP luminescence, 48 h; Potency, µM (doses to about 46.1 µM), hits mostly cytotoxic; 360,000 compounds, 2% hits; AID 686971
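Using the IDH1-knockdown HT-1080 line run in the same batch and compound series as the NT line, viability after 48 h at 37 °C was determined by CellTiter-Glo luminescence and expressed as % activity.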
12-LOX inh: ALOX12 (human) lipoxygenase inhibition; Potency, µM (top dose mostly 108 µM), hits mostly inhibitors; P18054; purified 12hLO, xylenol orange hydroperoxide absorbance; 580,000 compounds, 1.1% hits; AID 1671190
Target sequence (P18054 whole entry, looked up): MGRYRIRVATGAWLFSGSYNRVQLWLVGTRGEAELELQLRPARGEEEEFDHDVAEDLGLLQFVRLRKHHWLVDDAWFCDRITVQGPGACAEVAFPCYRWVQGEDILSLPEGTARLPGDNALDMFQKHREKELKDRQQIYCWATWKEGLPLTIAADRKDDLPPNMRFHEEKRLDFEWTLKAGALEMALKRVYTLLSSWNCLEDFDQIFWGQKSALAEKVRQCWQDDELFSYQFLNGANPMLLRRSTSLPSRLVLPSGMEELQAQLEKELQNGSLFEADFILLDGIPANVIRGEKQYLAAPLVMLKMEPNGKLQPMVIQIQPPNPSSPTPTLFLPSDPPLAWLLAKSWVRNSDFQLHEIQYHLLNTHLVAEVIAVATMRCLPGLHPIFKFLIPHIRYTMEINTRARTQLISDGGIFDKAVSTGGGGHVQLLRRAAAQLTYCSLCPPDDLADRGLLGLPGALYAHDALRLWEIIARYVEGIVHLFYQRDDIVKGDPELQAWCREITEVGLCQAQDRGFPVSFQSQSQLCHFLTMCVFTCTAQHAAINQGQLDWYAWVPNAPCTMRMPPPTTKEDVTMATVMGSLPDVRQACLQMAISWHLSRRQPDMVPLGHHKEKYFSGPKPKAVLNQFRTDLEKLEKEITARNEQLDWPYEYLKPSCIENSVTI
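Hydroperoxide product was detected by ferrous iron/xylenol orange as the 573 to 405 nm absorbance ratio. Arachidonic acid at 40 uM (final) was turned over for 30 min at room temperature by 150 nM human 12hLO, pH 7.0 Hepes buffer, after 15 min compound preincubation.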
IL-1B inflam inh: blocks inflammasome-driven IL-1 beta release; 360,000 compounds, 4.7% hits; THP-1 LPS/ATP IL-1B secretion, AlphaLISA, 16 h; hits give low values; AID 743279; activity change, % at 57.5 µM; in the data active = activity change below about -50%; inconclusive = mostly about -30% to -49%
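Secreted IL-1B measured by AlphaLISA bead assay after 16 h compound exposure of THP-1 cells; compounds (final up to 57.5 uM) added 1 h before LPS (250 ng/mL) and ATP (1.25 mM) stimulation; lower signal means less secretion.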
DT40 TDP1 no CPT: qHTS for Inhibitors of human tyrosyl-DNA phosphodiesterase 1 (TDP1): qHTS in cells in absence of CPT | DT40 Tdp1-/- hTDP1 cells, no CPT, ATP luminescence, 48 h | Potency, µM (series often up to 46.2 µM), hits mostly inhibitors | 420,000 compounds, 15% hits | AID 686978, 2013; also: nearly all actives have a fitted effect of over 55% in size
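Cells were dispensed at 400 per well, compounds added by pin tool, plates incubated ≥48 hr at 37 °C, then CellTiter-Glo added for 30 min at room temperature before luminescence reading. Line: DT40 Tdp1-/- complemented with hTDP1; camptothecin omitted.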
HT1080-NT tox: kills 2HG-producing HT-1080-NT fibrosarcoma cells; HT-1080-NT fibrosarcoma viability, CellTiter-Glo ATP luminescence, 48 h; Potency, µM (doses to about 46.1 µM), hits mostly cytotoxic; 360,000 compounds, 1.6% hits;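 also: NT is the 2HG producing partner of a matched IDH1 knockdown line; nearly all actives have a fitted effect of over 55% in size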
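Viability by CellTiter-Glo luminescence after 48 h compound exposure at 37C of HT-1080-NT cells (750/well, RPMI, 5% FBS). % activity scaled between DMSO wells and medium-only wells, then curve-fitted and categorized by curve class.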
TDP1 cell CPT: DT40-hTDP1 cell growth loss with CPT | chicken DT40 Tdp1-/-;hTDP1 cells + 20 nM CPT, ATP luminescence, 48 h | Potency, µM (titrated, usually from 46.2 µM), actives largely listed as inhibitors | 420,000 compounds, 12% hits | AID 686979; also: nearly all actives have a fitted effect of over 55% in size
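Chicken DT40 Tdp1-/- cells stably complemented with human TDP1 were seeded at 400 cells/well in medium containing 20 nM camptothecin, exposed to pin-transferred compounds, and grown at 37 °C for at least 48 hr. Viability was read as ATP luminescence.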
Hits are given with their value; 0 = inactive; ? = inconclusive; - = not tested or not shown; ! = repeats disagree; [ ] = another dose, or the depositor's remark. Unless noted, calls follow the shape of the dose curve; as a rule, active = well fitted curve in the direction sought with a large enough effect; inconclusive = small, poorly fitted or top-dose-only effect, or another doubt; inactive = no such curve, though single readings can be large; an effect the other way counts as inactive or inconclusive.

SMILES | HT1080 IDH1KD tx | 12-LOX inh | IL-1B inflam inh | DT40 TDP1 no CPT | HT1080-NT tox | TDP1 cell CPT
O=C(Nc1cccc(Cl)c1)Nc1cc(S(=O)(=O)N2CCOCC2)ccc1N1CCCC1 | 0 | ? | -60 | 23µM | 0 | 15µM
O=C1c2ccccc2NC(c2ccc([N+](=O)[O-])cc2)N1O (configuration not stated) | 0 | 0 | 0 | 18µM | 0 | 21µM
CCCN1CCCC12Cc1ccccc1CN(C(=O)c1c(C)noc1C)C2 (configuration not stated) | - | 0[6.33 µM] | - | - | - | -
FC(F)(F)c1ccccc1Cc1c(-c2ccc(Cl)cc2)nc2ccc(Br)cn12 | 0 | 39.8µM | 0 | ? | ? | ?
CCC1c2nccn2CCCN1C(=O)CCc1c(C)noc1C (configuration not stated) | - | 0 | - | - | - | -
CCOC(=O)c1cnc2c(C)cccc2c1Nc1ccc(C(C)=O)cc1 | - | 0 | - | - | - | -
Cc1ccc(Sc2cc(NCCCO)c([N+](=O)[O-])c3nonc23)cc1 | 0 | 0 | 0 | 2.91µM | 0 | 2.31µM
Brc1ccoc1-c1nc(-c2ccccc2)no1 | - | 0 | - | - | - | -
NS(=O)(=O)c1ccc(CCNC(=O)COc2ccc3ccc(=O)oc3c2)cc1 | - | 0 | - | - | - | -
COC(=O)c1ccc(/C=C/C(=O)c2ccc(OC)cc2)cc1 | ? | 0 | ? | 16.4µM | 0 | ?
CSc1ccccc1C(=O)NC(C)(C)C | - | 0 | - | - | - | -
Cn1cc(S(=O)(=O)N2CCCC(C(=O)Nc3ccn(Cc4ccc(Cl)c(Cl)c4)n3)C2)cn1 (configuration not stated) | - | 0 | - | - | - | -
CCOC(=O)c1c(NC(=O)C(C)Sc2cccc[n+]2[O-])sc2c1CCN(Cc1ccccc1)C2 (configuration not stated) | 0 | 0 | 0 | 16µM | 0 | ?
Cc1ccc(NC(=O)CN2C(=O)NC(C)(c3ccc(Cl)cc3)C2=O)cc1S(=O)(=O)N1CCOCC1 (configuration not stated) | 13µM | 0 | 0 | 18.4µM | ? | 20.6µM
Cc1cc(C)nc(NC(=NCCc2c[nH]c3ccccc23)NC(=O)Nc2ccc(Cl)cc2)n1 | ? | 0 | 0 | 23µM | 0 | 23µM
O=C(c1ccccc1F)N1CC(c2nnc(-c3ccncc3)o2)C2(CCOCC2)C1 (configuration not stated) | - | 0 | - | - | - | -
Cc1cnc(NC(=O)C(C)(C)Oc2cc(Cl)ccc2Cl)s1 | - | 0 | - | - | - | -
CC(N)C1CC1 (configuration not stated) | - | 0 | - | - | - | -
CC(C)COc1cccc(C(=O)Nc2ccc(CN3CCOCC3)cc2)c1 | ? | 0 | -82 | ? | 0 | 23µM
COc1cc(NC(=O)Cn2ncc(Cl)c(Cl)c2=O)c(C)cc1[N+](=O)[O-] | 2.6µM | 0 | -95 | 4.6µM | 7.3µM | 2.9µM
Cc1ccc(-c2noc(-c3cccn3CC(=O)N3CCC(C)CC3)n2)cc1 | - | 0 | - | - | - | -
CCc1nc2c(OCC=C(C)C)cccn2c1N(C)C(=O)c1ccccc1F | ? | 0 | -69 | 0.82µM | ? | 0.73µM
CC(C)C(C)NC(=O)COc1ccc(-c2ccccc2)cc1 (configuration not stated) | 0 | 0 | 0 | 20.6µM | 0 | 18.4µM
O=[N+]([O-])c1ccc(/C=C/c2nc3ccc([N+](=O)[O-])cc3[nH]2)cc1 | 0 | 0 | 0 | 4.11µM | 0 | 5.8µM
COc1ccc2c(C)c(CC(=O)Nc3ccc4c(c3)OCO4)c(=O)oc2c1OC | - | 0 | - | - | - | -
SMILES | HT1080 IDH1KD tx | 12-LOX inh | IL-1B inflam inh | DT40 TDP1 no CPT | HT1080-NT tox | TDP1 cell CPT
CC1(c2ccc(Cl)cc2Cl)OCC(Cn2ccnc2)O1 (configuration not stated) | ? | ? | 0 | 23.1µM | ? | 20.6µM
O=C(/C=C/c1ccc(OCc2ccccc2)c(OCc2ccccc2)c1)c1cccnc1 | ? | 0 | -94.7 | 11.6µM | ? | ?
Fc1ccccc1Cn1c2[n+](c3ccc(C(F)(F)F)cc31)CCCCC2 | 0 | ? | 0 | ? | 0 | ?
COc1ccc2nc(C)cc(N/N=C/c3ccc(F)cc3)c2c1 | 4.61µM | ? | -98.6 | 0.92µM | 2.91µM | 1.03µM
CCOc1ccccc1C(=O)Nc1cc(OC)ccc1OC | ? | 0 | 0 | ? | 0 | 0
O=C(C1CCc2nnc(C3CCN([S+](=O)([O-])c4ccccc4)CC3)n21)N1CCN(c2ncccn2)CC1 (configuration not stated) | - | 0[6.33 µM] | - | - | - | -
Cc1ccc(S(=O)(=O)N2CCN(CCNC(=O)c3cccc(C(F)(F)F)c3)CC2)cc1 | - | 28µM | - | - | - | -
COC(=O)c1cc(-c2cc(OC)ccc2OC)nc2c1c(=O)n(C)c(=O)n2Cc1ccccc1 | 0 | ? | 0 | 18µM | 0 | 16µM
Cc1cc(C)n(-c2nc3ccccc3c(=O)n2OCCOc2ccccc2)n1 | 0 | 0 | 0 | 18µM | ? | 12µM
CCCCc1nnc(NC(=O)CCS(=O)(=O)c2ccc(Cl)cc2)s1 | 0 | 0 | 0 | 7.3µM | 0[9.24 µM] | 6.5µM
CCCN(CC1CC1)c1cc2c(c3c1ccn3C)C1CCC2C1 (configuration not stated) | ? | 0 | 0 | ? | ? | ?
COc1ccccc1Cc1c(-c2ccc(OC)c(OC)c2)nc2c(C)cc(Br)cn12 | ? | ? | 0 | ? | ? | ?
CC(C)Cc1nc(OCC(=O)O)c(C#N)c2c1CCCC2 | - | 0 | - | - | - | -
CC(C)(C)C1CCC(=O)N(CCSc2ccccc2)CC1 (configuration not stated) | 0 | 0 | 0 | ? | 0 | ?
CCOC(=O)C1=C[C@@H](C(C)(C)C)N(S(=O)(=O)c2ccc(OC)cc2)[C@H]1c1ccccc1 | ? | 0 | 0 | ? | ? | 18.4µM
CC1(C)Cc2ccccc2C(CSc2nc3c(c(C(F)(F)F)n2)CC(C(C)(C)C)CC3)=N1 (configuration not stated) | - | 0 | - | - | - | -
COc1cccc(S(=O)(=O)NCc2ccc(C(=O)N3CCN(c4ccccc4)CC3)cc2)c1 | 0 | 0 | 0 | 16.4µM | 0 | 16.4µM
COc1ccc(NC(=S)Nc2cc(-c3ccccc3)[nH]n2)cc1Cl | ? | ? | ? | ? | 12.6µM | 22.4µM
Cc1cc(Nc2ccccc2)n(-c2nc3ccccc3[nH]2)n1 | ? | 0 | ? | ? | ? | ?
O=C(c1cccc(OC2CN(Cc3cccc(F)c3)C2)c1)N1CCOCC1 | - | 0 | - | - | - | -
COc1ccc(CCN2C(=O)CSC2=S)cc1OC | 23µM | ? | -73 | 2.6µM | ? | 2.9µM
Cc1nc2c(-c3ccccc3)c(C)[nH]n2c(=O)c1Cc1ccc(C(C)C)cc1 | - | 0 | - | 2.3µM | - | 2.6µM

Screens from PubChem BioAssay.
